TGFb inhibitor: blocks TGF-b signaling; HepG2 CAGA-GFP TGF-b/SMAD3 reporter, GFP fluorescence, 18 h; TGF-beta stimulated, 500 pg/mL final; actives 1.2% (n = 410,000); Potency, µM (titrated, usually from 46.1 µM), for the others: top-dose activity, negative = inhibition, hits mostly inhibitors; also: % is scaled to controls: 0 for no effect and ±100 for the full control effect; nearly all actives have a fitted effect of over 65% in size
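Inhibition was scored as loss of TGF-beta-induced (500 pg/mL final, 18 hours, 37 degrees C) GFP in HEPG2 cells carrying a CAGA-GFP reporter, in DMEM with 1% FBS. Well GFP was summed per cell; Activity was normalised to unstimulated and stimulated DMSO wells, then concentration-response fitting.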
HepG2 tox-1: counter-screen for TGF-b inhibitors: cytotoxicity in HepG2 cells; actives 0.76% (n = 410,000); HepG2 CAGA-GFP viability, ATP luminescence, 18 h; Potency, µM (doses to about 46.1 µM), inactives show at the highest dose activity change, negative = cytotoxicity, usual class: cytotoxic; AID 588856
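HepG2 CAGA-GFP cells (1000/well, DMEM with 1% FBS) received compound, then TGF-beta at 500 pg/mL final, and were incubated 18 hours at 37 degrees C. Viability was read by CellTiter-Glo luminescence. Media-only wells were set as complete cell-killing and DMSO as no toxicity.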
S2 tox: cell viability loss in ATXN counter-screen; S2 cells (HEK-293 line with an ATXN2-luciferase reporter) viability, CellTiter-Fluor protease fluorescence, 24 h; Potency, µM (top dose mostly 56.7 µM), actives largely listed as cytotoxic; actives 0.49% (n = 400,000); also: nearly all actives have a fitted effect of over 40% in size
ATXN2 expr inh: inhibitors of ATXN2 expression. actives 0.72% (n = 360,000). HEK-293 ATXN2-luciferase reporter, luminescence, 24 h. Potency, µM (titrated, usually from 57 µM), without a hit: top-dose activity change, negative = inhibition, hits mostly inhibitors. AID 1745845; also: % is scaled to controls: 0 for no effect and ±100 for the full control effect; nearly all actives have a fitted effect of over 55% in size
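qHTS (up to 57 uM final) was run with 24 h compound exposure of reporter cells at 37 °C. Each well was multiplexed: SteadyGlo luminescence measured ATXN2-luciferase expression after a fluorogenic Gly-Phe-AFC viability readout (25 uM final).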
Apoferritin bind: candidate novel general anesthetic via apoferritin binding. P02791. apoferritin/1-aminoanthracene competitive binding, fluorescence. Potency, µM (series often up to 77.5 µM), inactives show top-dose activity change, negative = displacement, most hits filed as inhibitors. actives 0.074% (n = 350,000); also: % is scaled to controls: 0 for no effect and ±100 for the full control effect; nearly all actives have a fitted effect of over 20% in size
Target sequence (P02791 2-175 limits assumed): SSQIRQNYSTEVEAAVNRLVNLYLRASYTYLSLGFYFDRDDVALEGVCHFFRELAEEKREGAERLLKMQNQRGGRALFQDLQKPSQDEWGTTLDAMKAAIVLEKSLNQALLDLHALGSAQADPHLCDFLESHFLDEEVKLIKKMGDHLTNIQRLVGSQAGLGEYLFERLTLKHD
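Steps: apoferritin (10 uM) was premixed with half-saturated 1-AMA in PBS, compounds were pin-transferred, plates stood 10 min at room temperature, fluorescence was read at 380/535 nm, and curves were fitted with a Hill equation.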
TGFb confirm: confirmation of TGF-b signaling inhibitors in HepG2 reporter cells; Potency, µM (highest dose often 46.1 µM), without a hit: at the top dose activity, negative = inhibition, hits mostly inhibitors; shares compounds with TGFb inhibitor; HepG2 CAGA-GFP TGF-b reporter, GFP fluorescence, 18 h; cells stimulated with TGF-beta, 500 pg/mL; actives 63% (n = 1,600); also: % is scaled to controls: 0 for no effect and ±100 for the full control effect; nearly all actives have a fitted effect of over 65% in size
HepG2 tox-2: HepG2 cytotoxicity, TGF-b inhibitor counterscreen; shares compounds with TGFb inhibitor; AID 720535; actives 27% (n = 1,600); HepG2 CAGA-GFP viability, ATP luminescence, 18 h; cells stimulated with TGF-beta, 500 pg/mL; Potency, µM (highest dose often 46.1 µM), for the others: top-dose activity, negative = cytotoxicity, actives largely listed as inhibitors; also: % is scaled to controls: 0 for no effect and ±100 for the full control effect; nearly all actives have a fitted effect of over 70% in size
CCL64 TGFb inh: blocks TGF-b signaling in CCL64 reporter cells; shares compounds with TGFb inhibitor; CCL64 CAGA-GFP reporter, TGF-b stimulated, GFP fluorescence, 18 h; Potency, µM (top dose mostly 46.1 µM), for inactives: at the highest dose activity, negative = inhibition, hits mostly inhibitors; actives 41% (n = 1,600); AID 720536; also: nearly all actives have a fitted effect of over 65% in size
COP TGFb inh: TGF-b inhibition validated with COP promoter; shares compounds with TGFb inhibitor; actives 3% (n = 1,600); HepG2 COP-GFP TGF-b reporter, GFP fluorescence, 18 h; cells stimulated by added recombinant TGF-beta; AID 720537; Potency, µM (doses to about 46.1 µM), without a hit: top-dose activity, negative = inhibition, actives largely listed as inhibitors; also: nearly all actives have a fitted effect of over 70% in size
Starred values were filed as active, the others as inactive; i = inactive; ? = inconclusive; . = not tested or not shown. In the library only some 2.4% were active in any assay of this set; here they are far more common. Calls follow the shape of the dose curve; as a rule, active = well fitted curve in the direction sought with a large enough effect; inconclusive = small, poorly fitted or top-dose-only effect, or another doubt; inactive = no such curve, though single readings can be large; an effect the other way counts as inactive or inconclusive. Potency is read from the fitted curve at half-maximal effect.

SMILES	TGFb inhibitor	HepG2 tox-1	S2 tox	ATXN2 expr inh	Apoferritin bind	TGFb confirm	HepG2 tox-2	CCL64 TGFb inh	COP TGFb inh
CN1N=C(C(N)=O)CCC1=O	.	.	i	8%	.	.	.	.	.
O=S(=O)(c1cccc(NC(=S)N2CCN(c3ccccc3F)CC2)c1)C(F)F	7.1µM*	-29%	i	.	-2%	7.3µM*	-9%	0%	-5%
COc1ccc(-c2[nH]ncc2-c2ccc(Cl)cc2)c(O)c1	10µM*	-61%	i	5%	?	?	-20%	?	24%
CC(=O)N[C@@H](CO)C(=O)N[C@@H](CC(=O)O)C(=O)N[C@@H](CCCCN)C(=O)N1CCC[C@H]1C(=O)O	.	.	i	3%	.	.	.	.	.
COc1ccccc1-c1ccnc(-n2ncc(C(=O)NCC3(N4CCOCC4)CCCC3)c2C)n1	.	.	i	.	.	.	.	.	.
COc1ccc2c(c1)OC(C)CN(CCNC(=O)c1csc(-c3cccs3)n1)C2 (stereo not given)	.	.	i	.	.	.	.	.	.
COc1cc2c3cc1Oc1c(OC)c(OC)cc4c1[C@@H](Cc1ccc(OC(=O)c5ccc([N+](=O)[O-])cc5)c(c1)Oc1ccc(cc1)C[C@@H]3N(C)CC2)N(C)CC4	.	.	.	.	4%	.	.	.	.
O=C(Nc1ccc(N2CCOCC2)cc1)c1ccc([N+](=O)[O-])o1	5.6µM*	-61%	?	-6%	-10%	12µM*	23µM*	?	13%
CCn1nc(C(=O)OC(C(=O)c2c[nH]c3ccccc23)c2ccccc2)c2ccccc2c1=O (stereo not given)	11µM*	-26%	i	8%	?	21µM*	-18%	?	-17%
CC(=NNC(=O)c1ccncc1)c1ccccc1Cl	3%	-21%	i	4%	.	.	.	.	.
COCCn1c(C)cc(O)c(C(c2ccccc2Cl)N2CCN(c3ccccc3)CC2)c1=O (stereo not given)	-8%	-4%	.	.	-2%	.	.	.	.
O=C(Cc1cccs1)Nc1nc2c(ccc3ccccc32)s1	14µM*	-26%	i	-1%	8%	16µM*	-19%	?	-3%
CCOCCOC(=O)c1[nH]c2c(c1C)C(=O)CC(c1ccccc1)C2 (stereo not given)	?	-23%	?	-14%	2%	.	.	.	.
C=CCNC(=S)N/N=C(\C)c1ccccn1	2.8µM*	-26%	.	-91%	-7%	10µM*	?	1.3µM*	-4%
O=C(c1cc(-c2ccccc2Cl)nc2ccc(Br)cc12)N1CCN(c2ccccn2)CC1	?	-27%	?	?	.	-30%	?	?	11%
NC(=O)c1ccsc1NC(=O)c1ccc(S(=O)(=O)N2CCCc3ccccc32)cc1	11µM*	-16%	?	?	-14%	5.2µM*	?	16µM*	-1%
O=C(Nc1nc2ccc(F)cc2s1)C1=COCCO1	0%	-52%	i	?	.	.	.	.	.
COc1ccccc1NS(=O)(=O)c1cc(NC(=O)Nc2ccccc2)ccc1N1CCCCC1	11µM*	-5%	i	10%	0%	7.3µM*	-17%	?	-2%
O=C(c1cc(-c2ccc(Br)cc2)nc2ccccc12)N1CCN(c2ccccc2O)CC1	11µM*	-2%	i	12%	.	6.5µM*	?	?	2%
COC(=O)c1ccccc1NC1=C/C(=N\S(=O)(=O)c2cccs2)c2ccccc2C1=O	?	-23%	7.1µM*	4µM*	?	7.3µM*	15µM*	3.3µM*	16µM*
NC(=S)n1[nH]c(-c2ccc([N+](=O)[O-])cc2)c(N=Nc2ccccc2[N+](=O)[O-])c1=O	-12%	-1%	i	?	-7%	.	.	.	.
COc1ccc2[nH]c3c(c2c1)CCN1C(=O)C(CC(=O)NCCC2=CCCCC2)C[C@H](C(=O)N(C(C)C)C(C)C)[C@@]31C (stereo not given in full)	10µM*	-70%	?	?	.	?	-20%	?	39%
COc1ccc2cc(C=O)ccc2c1	.	.	i	12%	.	.	.	.	.
COCC1CCCN(Cc2ccc3c(c2)CN(C(=O)c2sc(C)nc2C)CCO3)C1 (stereo not given)	.	.	i	.	.	.	.	.	.
Cc1nc(NCc2ccco2)c2c(C)c(C)sc2n1	7.9µM*	-37%	?	11µM*	-14%	8.2µM*	5.2µM*	-99%	38%
COc1ccc(NS(=O)(=O)c2cc(NC(=O)CNC(=O)c3cccc(OC)c3)ccc2C)cc1	?	7%	i	5%	5%	?	-8%	?	-1%
Cc1ccc(S(=O)(=O)/N=C2\C=C(Nc3ccc(O)cc3)C(=O)c3ccccc32)cc1	1.3µM*	3.2µM*	4µM*	6.3µM*	.	1.3µM*	2.3µM*	5.2µM*	?
C#Cc1ccc(NC(=O)C2(C)CCN2C(=O)c2ccccc2CCc2ccccc2)cc1 (stereo not given)	?	-27%	i	-22%	.	?	-13%	?	2%
